Values joined by “and” are separate entries in the source; they are usually repeats but may differ in a detail not shown here. Equal values may be shown once. About 79,000 compounds went through this panel and 15% of them were active in at least one assay; those are over-represented in the sample as a whole. A structure can be active in one record and inactive in another. Active and inactive are the calls of the source. Rule as the data show it: active = growth inhibition above about 70%; inactive = the rest.

Assay [1] in a line: NCI Yeast Anticancer Drug Screen. Data for the rad50 strain (AID 155).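 Also: 0% = growth of vehicle-only cultures of the same strain.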 The note with it: S. cerevisiae rad50 strain growth inhibition, stronger effect = higher value. The procedure, abridged: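 A DNA repair-deficient yeast mutant serves as the test organism; compound-induced growth inhibition is calculated against vehicle-treated cells.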
A short description of assay [2]: NCI Yeast Anticancer Drug Screen. Data for the mec2-1 strain (AID 157). The note with it: S. cerevisiae mec2-1 strain, stronger effect = higher value. The method, boiled down: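 Using mec2-1 yeast: add compound, measure growth, express inhibition versus vehicle-treated cultures.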
The nature of assay [3]: NCI Yeast Anticancer Drug Screen. Data for the sgs1 mgt1 strain (AID 161).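 Also: 0% = growth of cultures given vehicle only.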 The note with it: S. cerevisiae sgs1 mgt1 strain, stronger effect = higher value. The procedure, abridged:
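Yeast cells carrying a defined DNA-repair defect were exposed to test compounds. Growth inhibition was measured relative to vehicle-treated controls.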

Assay [4] is described as follows: NCI Yeast Anticancer Drug Screen. Data for the cln2 rad14 strain (AID 165).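 Also: 0% = growth equal to vehicle treated cultures.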 The note with it: S. cerevisiae cln2 rad14 strain, stronger effect = higher value. The procedure, abridged: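 Yeast strain cln2 rad14, bearing defects in cell cycle control and DNA repair, serves as the test system; values reflect growth inhibition compared with vehicle.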
A short description of assay [5]: NCI Yeast Anticancer Drug Screen. Data for the bub3 strain (AID 167). The note with it: S. cerevisiae bub3 mutant strain, stronger effect = higher value. The method, boiled down:
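Inhibition values come from growth of compound-treated mutant yeast normalised to vehicle-treated controls.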

A short description of assay [6]: NCI Yeast Anticancer Drug Screen. Data for the mlh1 rad18 strain (AID 175). Particulars: S. cerevisiae mlh1 rad18 strain growth inhibition, stronger effect = higher value. The procedure, abridged:
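Steps: expose repair-defective yeast to compound; measure growth; express inhibition against vehicle-treated controls.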

[7] abbreviates: at 5.0 µM (retest, dose inferred, filed as 0.5).
The mark [8] stands for this setting: at 50.0 µM (retest, dose inferred, filed as 5.0).

For the molecule `CCN1CCC(O)(c2ccc(Oc3ccccc3)cc2)C(C(=O)c2ccc(Oc3ccccc3)cc2)C1` (stereo unspecified), the growth inhibition in assay [1] (setting [7]) is 25% (inactive); in assay [1] (setting [8]), 19% (inactive); in assay [1] (at 50.0 µM), 32.9% (inactive); in assay [2] (setting [7]), -10% (inactive); in assay [2] (setting [8]), -8% (inactive); in assay [2] (at 50.0 µM), 22.5% (inactive). The growth inhibition is 23% (inactive) in assay [3] (setting [7]); 28% (inactive) in assay [3] (setting [8]); -21.9% (inactive) in assay [3] (at 50.0 µM); 18% (inactive) in assay [4] (setting [7]); 35% (inactive) in assay [4] (setting [8]); 0.95% (inactive) in assay [4] (at 50.0 µM). Moreover, the growth inhibition in assay [5] (setting [7]) is 14% (inactive); in assay [5] (setting [8]) it was 38% (inactive); in assay [5] (at 50.0 µM), -23.9% (inactive); in assay [6] (setting [7]), 18% (inactive); in assay [6] (setting [8]) it was 40% (inactive).

As to `CCCCCCCCCCS(=O)CC(CO)NC(=O)/C=C/c1c(C)[nH]c(=O)[nH]c1=O` (stereo unspecified), the growth inhibition in assay [1] (setting [7]) is 35% (inactive); in assay [1] (setting [8]) it was 93% (active); in assay [1] (at 50.0 µM), 86.2% (active); in assay [2] (setting [7]), 20% (inactive); in assay [2] (setting [8]) it was 94% (active); in assay [2] (at 50.0 µM), 89.8% (active). Moreover, the growth inhibition in assay [3] (setting [7]) is 68% (inactive); in assay [3] (setting [8]) it was 98% (active); in assay [3] (at 50.0 µM), 88.7% (active); in assay [4] (setting [7]), 34% (inactive); in assay [4] (setting [8]), 89% (active); in assay [4] (at 50.0 µM) it was 84.2% (active). The growth inhibition in assay [5] (setting [7]) is 50% (inactive); in assay [5] (setting [8]), 96% (active); in assay [5] (at 50.0 µM), 88.3% (active); in assay [6] (setting [7]), 53% (inactive); in assay [6] (setting [8]) it was 92% (active).

Turning to `CC[C@@]1(OC(=O)C(N)CCCCN)C(=O)OCc2c1cc1n(c2=O)Cc2cc3ccccc3nc2-1` (stereo partly specified), the growth inhibition is 92% (active) in assay [1] (setting [7]); 95% (active) in assay [1] (setting [8]); 80.3% (active) in assay [1] (at 50.0 µM); 44% (inactive) in assay [2] (setting [7]); 96% (active) in assay [2] (setting [8]); 83.9% (active) in assay [2] (at 50.0 µM). The growth inhibition in assay [3] (setting [7]) was 18% (inactive); in assay [3] (setting [8]), -11% (inactive); in assay [3] (at 50.0 µM), 77.1% (active); in assay [4] (setting [7]) it was 13% (inactive); in assay [4] (setting [8]), -36% (inactive); in assay [4] (at 50.0 µM), 45.5% (inactive). For the same molecule, the growth inhibition in assay [5] (setting [7]) was 22% (inactive); in assay [5] (setting [8]) it was 30% (inactive); in assay [5] (at 50.0 µM), 64.1% (inactive); in assay [6] (setting [7]), 48% (inactive); in assay [6] (setting [8]), 91% (active).

As for `O=C(O)c1c2ccccc2nc2[nH]c(=O)[nH]c(=O)c12`, the growth inhibition was -1% (inactive) in assay [1] (setting [7]); -3% (inactive) in assay [1] (setting [8]); 3.3% (inactive) and 23.4% (inactive) in assay [1] (at 50.0 µM); -2% (inactive) in assay [2] (setting [7]); -2% (inactive) in assay [2] (setting [8]); -5.05% (inactive) and 33.4% (inactive) in assay [2] (at 50.0 µM). Moreover, the growth inhibition in assay [3] (setting [7]) was -6% (inactive); in assay [3] (setting [8]), -3% (inactive); in assay [3] (at 50.0 µM) it was -4.45% (inactive) and 24.3% (inactive); in assay [4] (setting [7]) it was 0% (inactive); in assay [4] (setting [8]), 6% (inactive); in assay [4] (at 50.0 µM) it was 62.9% (inactive) and -0.85% (inactive). For the same molecule, the growth inhibition is -1% (inactive) in assay [5] (setting [7]); -5% (inactive) in assay [5] (setting [8]); 7.1% (inactive) and 34% (inactive) in assay [5] (at 50.0 µM); 0% (inactive) in assay [6] (setting [7]); -4% (inactive) in assay [6] (setting [8]); -1.9% (inactive) and 15.7% (inactive) in assay [6] (at 50.0 µM).

For `CN(C)c1nc(N)c(C#N)c(C#N)c1C#N`, the growth inhibition in assay [1] (setting [7]) is 21% (inactive); in assay [1] (setting [8]), 62% (inactive); in assay [1] (at 50.0 µM) it was 69.6% (inactive); in assay [2] (setting [7]) it was 21% (inactive); in assay [2] (setting [8]) it was 44% (inactive); in assay [2] (at 50.0 µM) it was 88.2% (active). The growth inhibition is 11% (inactive) in assay [3] (setting [7]); 61% (inactive) in assay [3] (setting [8]); 80.8% (active) in assay [3] (at 50.0 µM); 27% (inactive) in assay [4] (setting [7]); 45% (inactive) in assay [4] (setting [8]); 53.9% (inactive) in assay [4] (at 50.0 µM). Further, the growth inhibition in assay [5] (setting [7]) was 9% (inactive); in assay [5] (setting [8]), 79% (active); in assay [5] (at 50.0 µM), 88.5% (active); in assay [6] (setting [7]), 26% (inactive); in assay [6] (setting [8]), 85% (active).

Take `COc1cc2c(c(OC)c1OC)-c1ccc(SC)c(=O)cc1C(NC(=O)c1ccccc1)CC2` (stereo unspecified): the growth inhibition in assay [1] (setting [7]) was -9% (inactive); in assay [1] (setting [8]), 65% (inactive); in assay [1] (at 50.0 µM) it was 79.8% (active); in assay [2] (setting [7]), -20% (inactive); in assay [2] (setting [8]), 61% (inactive); in assay [2] (at 50.0 µM) it was 86.9% (active). Besides, the growth inhibition is 5% (inactive) in assay [3] (setting [7]); 81% (active) in assay [3] (setting [8]); 83.5% (active) in assay [3] (at 50.0 µM); 11% (inactive) in assay [4] (setting [7]); 48% (inactive) in assay [4] (setting [8]); 52.9% (inactive) in assay [4] (at 50.0 µM). In addition, the growth inhibition in assay [5] (setting [7]) is -29% (inactive); in assay [5] (setting [8]), 63% (inactive); in assay [5] (at 50.0 µM), 78.5% (active); in assay [6] (setting [7]) it was -6% (inactive); in assay [6] (setting [8]) it was 70% (active).

As for `CCOc1ccc(N/N=C(\CCC(=O)O)C(=O)O)cc1`, the growth inhibition in assay [1] (setting [7]) was -6% (inactive); in assay [1] (setting [8]) it was 92% (active); in assay [1] (at 50.0 µM), 96% (active); in assay [2] (setting [7]) it was -9% (inactive); in assay [2] (setting [8]), 77% (active); in assay [2] (at 50.0 µM), 81% (active). For the same molecule, the growth inhibition was -3% (inactive) in assay [3] (setting [7]); 84% (active) in assay [3] (setting [8]); 50.2% (inactive) in assay [3] (at 50.0 µM); -64% (inactive) in assay [4] (setting [7]); 94% (active) in assay [4] (setting [8]); 94.1% (active) in assay [4] (at 50.0 µM). The growth inhibition is -15% (inactive) in assay [5] (setting [7]); -45% (inactive) in assay [5] (setting [8]); 86.7% (active) in assay [5] (at 50.0 µM); -5% (inactive) in assay [6] (setting [7]); 96% (active) in assay [6] (setting [8]); 95.2% (active) in assay [6] (at 50.0 µM).

With `O=C1c2cccc(NCCCNCCO)c2C(=O)c2cccc(NCCCNCCO)c21`, the growth inhibition in assay [1] (setting [7]) was 33% (inactive); in assay [1] (setting [8]), 47% (inactive); in assay [1] (at 50.0 µM) it was 43.2% (inactive) and 9.05% (inactive); in assay [2] (setting [7]), -8% (inactive); in assay [2] (setting [8]), 2% (inactive); in assay [2] (at 50.0 µM), 23.6% (inactive) and 5.3% (inactive). In addition, the growth inhibition in assay [3] (setting [7]) was 26% (inactive); in assay [3] (setting [8]), 39% (inactive); in assay [3] (at 50.0 µM), 12.7% (inactive) and 88.5% (active); in assay [4] (setting [7]), 30% (inactive); in assay [4] (setting [8]) it was 39% (inactive); in assay [4] (at 50.0 µM) it was 9% (inactive) and 48.1% (inactive). The growth inhibition in assay [5] (setting [7]) is 13% (inactive); in assay [5] (setting [8]), 39% (inactive); in assay [5] (at 50.0 µM), -8.35% (inactive) and 63.1% (inactive); in assay [6] (setting [7]), 15% (inactive); in assay [6] (setting [8]), 42% (inactive); in assay [6] (at 50.0 µM) it was 81.5% (active) and 83.4% (active).

`O=c1c(Cl)c(Cl)cnn1CCCl`: the growth inhibition is 40% (inactive) in assay [1] (setting [7]); 92% (active) in assay [1] (setting [8]); 74.9% (active) in assay [1] (at 50.0 µM); 9% (inactive) in assay [2] (setting [7]); 48% (inactive) in assay [2] (setting [8]); 17.6% (inactive) in assay [2] (at 50.0 µM). For the same molecule, the growth inhibition in assay [3] (setting [7]) is -1% (inactive); in assay [3] (setting [8]) it was 47% (inactive); in assay [3] (at 50.0 µM), -15.6% (inactive); in assay [4] (setting [7]), 6% (inactive); in assay [4] (setting [8]), 32% (inactive); in assay [4] (at 50.0 µM), 7.15% (inactive). Further, the growth inhibition was -6% (inactive) in assay [5] (setting [7]); 69% (inactive) in assay [5] (setting [8]); -10.5% (inactive) in assay [5] (at 50.0 µM); 15% (inactive) in assay [6] (setting [7]); 71% (active) in assay [6] (setting [8]).

The values are drawn from PubChem BioAssay (NCI).
